{"source": "PubChem BioAssay (EPA / NIEHS)", "note": "Several values for one entry are separate records, joined by “and”; a condition that tells them apart may be missing. Equal entries are not always repeated. Results filed as inconclusive are left out. The source holds several records for some structures; these can differ, active in one and inactive in another. Activity calls are given as the source filed them. How the source made its calls: active means hit-call score of the fitted dose curve at least 0.9, where 1 is the maximum; inconclusive means response in the unintended direction; inactive means score below 0.9.", "data": [{"test": "TOX21_p53_BLA_p3_viability: Viability Assessment in the Tox21 HCT-116 p53 Agonism Beta-lactamase Assay, Phase 3 (AID 2283593);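 further: cells exposed to compound for 16 h before reading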", "excerpt": "TOX21_p53_BLA_p3 is a cell-based, single-readout assay that uses HCT116, a human intestinal cell line, […] in a 1536-well plate.TOX21_p53_BLA_p3_viability is an assay readout measuring cellular ATP content and detected with CellTiter-Glo Luciferase-coupled ATP quantitation.TOX21_p53_BLA_p3_viability used a type of viability reporter where loss-of-signal activity can be used to understand changes in the cell viability. Furthermore, this assay endpoint can be referred to as a secondary readout, because this assay has produced multiple assay endpoints where this one serves a viability function. To generalize the intended target to other relatable targets, this assay endpoint is annotated to the cell cycle intended target family, where the subfamily is cytotoxicity.\nThawing Method: Place 14 mL of pre-warmed thaw medium into a 15 mL of conical tub. Remove the vial of cells to be thawed from liquid nitrogen and thaw rapidly by placing at 37C in a water bath with gentle agitation for 1-2 minutes. Decontaminate the vial by wiping with 70% ethanol before opening in a biological safety cabinet. Transfer the vial contents drop-wise into 14 mL of thaw medium in a sterile 15-mL conical tub. Centrifuge cells at 900 rpm for 4 minutes and resuspend in thaw medium. Transfer contents to the T75 tissue culture flask containing Thaw Medium and place flask in a humidified 37C/5% CO2 incubator. Switch to growth medium at first passage.Propagation Method: Aspirate medium, rinse once in DPBS, add 0.25% Trypsin/EDTA and swirl to coat the cell evenly. Add an equal volume of Growth Medium to inactivate Trypsin after 2-3 minutes incubation at 37C. Centrifuge cells at 900 rpm for 4 minutes and resuspend in growth medium. Cell should be passage or fed at least twice a week.Assay Protocol: Harvest cells from culture in growth medium and resuspend in assay medium. 2.2 Dispense 4000 cells/5 uL/well into 1536-well black/clear bottom plates using a Multidrop dispenser. After the cells were incubated at 37C for 5 hours, 23 nL of compounds dissolved in DMSO were transferred to the assay plate by a PinTool resulting in a 217-fold dilution. Incubate the plates for 16 hours at 37C, 5% CO2. Add 1 uL of 6X LiveBLAzer FRET B/G (CCF4-AM) Substrate Mixture to each well using a BioRAPTR dispenser and incubate the plates at room temperature for 2 hours. Measure fluorescence intensity at 460 and 530 nm emission and 405 nm excitation by an Envision detector. Data is expressed as the ratio of 460nm/530nm emissions. Add 4 uL of Cell-titer Glo to each well using BioRAPTR and incubate the plates at room temperature for […]. For cell viability readout that measures cytotoxicity, 4 ul/well of CellTiter-Glo reagent was added into the assay plates using a Flying Reagent Dispenser. After 30 min incubation at room temperature, the luminescence intensity in the plates was measured using a ViewLux plate reader.", "values": [{"smiles": "C[C@]12C/C(=C/O)C(=O)C[C@@H]1CC[C@@H]1[C@@H]2CC[C@@]2(C)[C@H]1CC[C@]2(C)O", "outcome": "inactive", "AC50": "66.6 µM (active)"}, {"smiles": "CCCCCCCCCCCCCCCCCCn1cc[n+](C)c1", "outcome": "inactive"}, {"smiles": "[S]=[Sb](=[S])[S][Sb](=[S])=[S]", "outcome": "inactive"}, {"smiles": "O=C(O)CBr", "outcome": "inactive"}, {"smiles": "Nc1ccc([N+](=O)[O-])cc1N", "outcome": "inactive"}, {"smiles": "CC(C)(C)C(=O)CCl", "outcome": "inactive"}, {"smiles": "Oc1ccc(C(=C(Cl)Cl)c2ccc(O)cc2)cc1", "outcome": "inactive"}, {"smiles": "CCCOC(=O)Cc1ccc(OCC(=O)N(CC)CC)c(OC)c1", "outcome": "inactive"}, {"smiles": "C=CCc1cc(OC)c2c(c1)OCO2", "outcome": "inactive"}, {"smiles": "N[C@@H](Cc1ccc(N(CCCl)CCCl)cc1)C(=O)O", "outcome": "inactive"}, {"smiles": "Oc1ccc2[nH]cc(CCCCN3CC=C(c4ccccc4)CC3)c2c1", "outcome": "inactive"}, {"smiles": "C=CC(=O)OCC(C)C", "outcome": "inactive"}, {"smiles": "CC(C)(C)NCC(O)c1cc(Cl)c(N)c(Cl)c1", "note": "(stereo not given)", "outcome": "inactive"}, {"smiles": "CCOP(=S)(OCC)Oc1cc(-c2ccccc2)on1", "outcome": "inactive"}, {"smiles": "COC(C)(C)CCC[C@H](C)C/C=C/C(C)=C/C(=O)OC(C)C", "outcome": "inactive"}, {"smiles": "CCCCCc1cc(O)c2c(c1)OC(C)(C)c1ccc(C)cc1-2", "AC50": "30.1 µM (active)"}, {"smiles": "CC(C)(O)[C@@H]1[C@H]2OC(=O)[C@@H]1[C@]1(O)C[C@H]3O[C@]34C(=O)O[C@H]2[C@]14C", "note": "(tested in a mixture with another compound)", "outcome": "inactive"}, {"smiles": "O=C(O)C(Cl)(Cl)Br", "outcome": "inactive"}, {"smiles": "CCCCCCC#N", "outcome": "inactive"}, {"smiles": "C[C@]12CC[C@H]3[C@@H](CCC4=CC(=O)CC[C@@H]43)[C@@H]1CC[C@@H]2O", "outcome": "inactive"}, {"smiles": "ClC1=C(Cl)C2(Cl)C(CBr)CC1(Cl)C2(Cl)Cl", "note": "(stereo not given)", "AC50": "63.4 µM (active) and 20.2 µM (active)"}, {"smiles": "BrCCCCCCBr", "outcome": "inactive"}, {"smiles": "[CH3][Hg][Cl]", "AC50": "79.6 µM (active)"}, {"smiles": "CCc1cc(OC)c(C[C@@H](C)N)cc1OC", "outcome": "inactive"}, {"smiles": "COC(C)(C)CCCC(C)C/C=C/C(C)=C/C(=O)OC(C)C", "note": "(stereo not given)", "outcome": "inactive"}, {"smiles": "Clc1cc(Cl)c(-c2cc(Cl)c(Cl)cc2Cl)cc1Cl", "outcome": "inactive"}, {"smiles": "CN1CCN=C(c2ccccc2)c2cc(Cl)ccc21", "outcome": "inactive"}, {"smiles": "CCOP(=S)(OCC)SC(CCl)N1C(=O)c2ccccc2C1=O", "note": "(stereo not given)", "outcome": "inactive"}, {"smiles": "O=C1C[C@@H]2OCC=C3CN4CC[C@]56c7ccccc7N1[C@H]5[C@H]2[C@H]3C[C@H]46", "note": "(tested in a mixture with another compound)", "outcome": "inactive", "AC50": "41.2 µM (active)"}, {"smiles": "N#Cc1sc2c(=O)c3ccccc3c(=O)c=2sc1C#N", "AC50": "25.2 µM (active)"}, {"smiles": "Cc1nnc2n1-c1sc(CCC(=O)N3CCOCC3)cc1C(c1ccccc1Cl)=NC2", "outcome": "inactive"}, {"smiles": "COC1=CC(=O)O[C@@H](/C=C/c2ccccc2)C1", "outcome": "inactive"}, {"smiles": "C[C@]12CC[C@@H]3c4ccc(OC(=O)N(CCCl)CCCl)cc4CC[C@H]3[C@@H]1CC[C@@H]2OP(=O)(O)O", "outcome": "inactive"}, {"smiles": "CC(C)[N+](C)(CCC(C(N)=O)(c1ccccc1)c1ccccc1)C(C)C", "outcome": "inactive"}, {"smiles": "ClC=CCl", "outcome": "inactive"}, {"smiles": "O=C(CCl)C(Cl)Cl", "outcome": "inactive"}, {"smiles": "Clc1ccc([C@@H]2C[C@H]3CC[C@@H]2N3)cn1", "outcome": "inactive"}, {"smiles": "O=C(NC(=O)c1c(F)cccc1F)Nc1ccc(Oc2ccc(C(F)(F)F)cc2Cl)cc1F", "outcome": "inactive"}]}]}
